# Experimental data reported in PubChem BioAssay (NCI).
# Compounds without any hit were thinned out: in the full panel of roughly 83,000, 20% have a hit.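 Activity criterion: percent growth below 10, measured after cells in 96-well plates were exposed to a single compound concentration for 48 hours.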 A number with no mark means an inactive call. Active and inactive are the calls of the source.
# What was measured:
# Test in all cases: NCI-60 one-dose screen, 48 h (100 = growth as untreated, 0 = no growth, -100 = all killed)
# Conditions in all cases: 10 µM
# BT-549 breast = tested on: BT-549 breast
# MDA-MB-435 melanoma = tested on: MDA-MB-435 melanoma
# SW-620 colon = tested on: SW-620 colon
# MCF7 breast = tested on: MCF7 breast
# HCT-116 colon = tested on: HCT-116 colon
# HCC-2998 colon = tested on: HCC-2998 colon
# KM12 colon = tested on: KM12 colon
SMILES,growth (BT-549 breast),growth (MDA-MB-435 melanoma),growth (SW-620 colon),growth (MCF7 breast),growth (HCT-116 colon),growth (HCC-2998 colon),growth (KM12 colon)
Cc1ccc(NC(=O)Nc2nc3ccccc3s2)cc1NC(=O)Nc1nc2ccccc2s1,104%,97.1%,102%,64.6%,84.9%,93.4%,88.2%
c1ccc2c(c1)oc1c3c(ccc12)NCCC3,89.5%,106%,103%,40.9%,95.7%,97.2%,101%
O=C1OCC2=C1C(c1ccc(Cl)c(Cl)c1)c1cc3c(cc1N2CCO)OCCO3 (stereo not given),60.4%,-52.6% (active),19%,20.4%,19.8%,,4.49% (active)
CN(C)CCS(=O)(=O)CCN(C)C,101%,116%,94.5%,107%,96.9%,102%,99.6%
Cc1occc1-c1nnc(SCC(=O)c2ccc(NC(=O)CC(C)C)cc2)o1,108%,97.9%,108%,107%,109%,,99.4%
CSc1nc(=O)n(Cc2ccc(F)cc2)c(=O)n1Cc1ccc(C)cc1,103%,117%,115%,91.1%,97.5%,,96.4%
COc1cc(-c2cc(/C=C3\C(=O)Nc4ccc(Cl)cc43)[nH]n2)cc(OC)c1OC,27.1%,10.3%,27.3%,0.175% (active),4.26% (active),,7.16% (active)
CCOC(=O)N1C=CC2C=CC1C1C=CC=CC2N1C(=O)OCC (stereo not given),89.4%,3.79% (active),82%,76.8%,,82.1%,84.9%
CCC(=O)N1C/C(=C/c2ccc(Cl)cc2)C(=O)/C(=C/c2ccc(Cl)cc2)C1,-18.7% (active),-58.6% (active),-63.6% (active),-77.9% (active),,-89.3% (active),
COc1ccc2c(c1)N(CCO)C1=C(C(=O)OC1)C2c1cc(OC)c(OC)c(OC)c1 (stereo not given),20.5%,-48.2% (active),19.4%,19.3%,4.03% (active),,-43% (active)
O=C1c2ccc3c4c(ccc(c24)C(=O)N1CCNCc1ccccc1)C(=O)N(CCNCc1ccccc1)C3=O,-21.3% (active),-75.6% (active),3.88% (active),-45.4% (active),-18% (active),,-43.3% (active)
COc1ccc(-c2ccc3cc(C(=O)Nc4ccc(O)c(C(=O)/C=C/c5cc(OC)c(OC)c(OC)c5)c4)ccc3c2)cc1,102%,93.4%,94.2%,87.3%,79.2%,,104%
CCN(CC)CCCC(C)Nc1nc(-c2ccc(OC)cc2)nc2cc(Cl)ccc12 (stereo not given),75.6%,35%,80.9%,44.6%,47.1%,,66.3%
